The values that follow come from PubChem BioAssay AID1851 (National Center for Advancing Translational Sciences (NCATS), 2009).

“And” between values parts separate entries of the source, which are not always exact repeats. Equal values may be shown once. Among all 16,000 compounds or so, about 5,800 (36%) were called active. Inconclusive results (about 23%) are left out. Calls come from the whole dose curve; as a rule, active = well fitted curve in the direction sought with a large enough effect; inconclusive = small, poorly fitted or top-dose-only effect, or effect the other way; inactive = no such curve, though single readings can be large or run the other way. Some of the results follow. More than one record can exist for a structure, and the calls need not agree.
% is set by controls: 0 for no effect and ±100 for the full control effect.

In this assay the target is Cytochrome P450 2C19 (Homo sapiens) (UniProt P33261). The assay can be described thus: Cytochrome panel assay with activity outcomes. As to conditions: recombinant CYP, pro-luciferin dealkylation, luminescence, p450-cyp2c19; series mostly up to 57.1 µM; activity, negative = inhibition: at the top concentration. As for the experimental part: The P450 gene superfamily is involved in the metabolism and clearance of xenobiotics. This assay used various human CYP P450 isozymes to measure the dealkylation of various pro-luciferin substrates to luciferin. The luciferin is then measured by luminescence after the addition of a luciferase detection reagent. Pro-luciferin substrate concentration in the assay was equal to its KM for its CYP P450 isozyme. Inhibitors and some substrates limit the production of luciferin, and decrease measured luminescence.
Cytochrome P450 2C19 (Homo sapiens), sequence (P33261 whole entry, looked up): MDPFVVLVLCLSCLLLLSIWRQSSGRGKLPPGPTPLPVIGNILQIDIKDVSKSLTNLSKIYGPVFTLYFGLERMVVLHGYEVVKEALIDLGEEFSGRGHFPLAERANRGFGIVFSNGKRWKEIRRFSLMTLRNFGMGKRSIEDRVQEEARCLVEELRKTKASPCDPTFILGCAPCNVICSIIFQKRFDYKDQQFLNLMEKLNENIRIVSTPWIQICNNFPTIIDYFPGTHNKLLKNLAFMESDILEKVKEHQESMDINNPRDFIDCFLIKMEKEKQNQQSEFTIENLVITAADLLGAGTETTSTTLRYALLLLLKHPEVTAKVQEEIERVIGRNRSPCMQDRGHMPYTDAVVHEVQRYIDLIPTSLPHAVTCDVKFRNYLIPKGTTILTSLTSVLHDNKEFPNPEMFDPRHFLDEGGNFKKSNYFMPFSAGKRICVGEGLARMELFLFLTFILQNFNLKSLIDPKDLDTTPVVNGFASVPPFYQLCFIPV
NCGC Assay Protocol Summary:
1, Reagent, 2 uL, Isozyme and Pro-Luciferin
2, Library compounds, 23 nl, 40 uM to 0.24 nM dilution series
3, Controls, 23 nl, Isozyme specific inhibitor
4, Reagent, 2 uL, NADPH regeneration solution
5, Incubation time, 60 min, Isozyme specific temperature
6, Reagent, 4ul, Detection reagent
7, Incubation time, 20 min, Isozyme specific temperature
8, Detection, 1 sec, ViewLux luminescent read
The luciferase-based P450-GloTM Screening Systems were obtained from Promega (Madison, WI) for CYP 1A2 (V9770), CYP 2C9 (V9790), CYP2 C19 (V9880), CYP 2D6 (V9890), and CYP 3A4 Luciferin-PPXE (V9910) and were adapted for 1,536-well microplates and an automated protocol. The control compounds furafylline for 1A2 (F124), sulfaphenazole for CYP 2C9 (S0758), ketoconazole for CYP 2C19 (K1003), quinidine for 2D6 (Q3625), and ketoconazole for 3A4 (K1003) were purchased from Sigma Aldrich (St. Louis, MO). Recombinant P450 enzymes were obtained from baculovirus constructs expressed in insect cells (BD/Gentest).
Medium-binding white solid Kalypsys plates used. Mixtures kept on ice. 1A2: 10 nM 1A2, 100 uM Luc-ME, 100 mM KPO4; 2C9: 10 nM 2C9, 100 uM Luc-H, 25 mM KPO4; 2C19: 5 nM 2C19, 10 uM Luc-H EGE, 50 mM KPO4; 2D6: 5 nM 2D6, 30 uM Luc-ME EGE, 100 mM KPO4; 3A4: 10 nM, 25 uM Luc-PPXE. All amounts are reflected in their final concentration, working concentration is 2x.
NADPH regeneration solution: 1.3 mM NADP+, 3.3 mM glucose-6-phosphate, 3.3 mM MgCl2, 0.4 U/mL glucose-6-phosphate dehydrogenase for all isozymes, 200 mM KPO4 for 3A4. Mixture prepared at RT but kept on ice during automated run.
RT incubation in auxilliary plate hotel for 1A2, 2D6, and 3A4; 37C for 2C9 and 2C19.
Keywords: P450, CYP1A2, CYP2C19, CYP2C9, CYP2D6, CYP3A4, Luciferase, MLSMR, MLSCN, NIH Roadmap, qHTS, NCGC
Regarding `NCCCN1CCN(c2ccccc2)CC1`, the activity, negative = inhibition is 2.32% [at 11.4 µM] (inactive).
On the same count and under the same terms, then `CN1C(=O)CCS(=O)(=O)[C@@H]1c1ccc(Cl)cc1`, with 12.3% [at 25.6 µM] (inactive).
As a reminder, the AC50 is the concentration giving half of the maximal activity seen. For the compound `COc1cc(-c2ccc(=O)[nH]n2)ccc1OC(F)F`, the AC50 is 15.8 µM (active).
In the case of `O=C1c2ccccc2-c2cc([N+](=O)[O-])c([N+](=O)[O-])cc21`, the AC50 was 0.398 µM (active).
Regarding `CC(=O)Nc1ccccc1C(=O)OCc1ccc(C(=O)c2ccccc2)cc1`, the AC50 was 3.55 µM (active).
For `CCN1C[C@@]2(COC)[C@H]3[C@@H](OC)[C@H]4C1[C@@]3([C@H](OC)C[C@@H]2O)[C@H]1C[C@@]2(O)[C@@H](OC(=O)c3ccccc3)[C@@H]1[C@@]4(OC(C)=O)[C@H](O)[C@@H]2OC`, the AC50 result is “inactive”.
`CC(C)[C@@H]1CN[C@H](C(=O)O)[C@@H]1CC(=O)O`: the “activity, negative = inhibition” value is -4.7% (inactive).
Same read-out and setting: then `Clc1cc(I)cc(Cl)c1NC1=NCCN1`, with -0.585% (inactive).
Turning to `Cc1ccc(NC(=[OH+])c2cc3ccccc3cc2O)c(C)c1.Cc1ccc(NC(=[OH+])c2cc3ccccc3cc2O)c(C)c1.[Ni]`, the AC50 is 2 µM (active).
For `C[C@]12CC[C@H]3c4ccc(O)cc4CC[C@@H]3[C@H]1CC[C@@H]2OP(=O)(O)O`, the “activity, negative = inhibition” value was 34.7% [at 11.4 µM] (inactive).
As to `CS(=N)(=O)CC[C@H](N)P(=O)(O)O` (some centres not stated), the activity, negative = inhibition is 2.48% [at 11.4 µM] (inactive).
Still for that read-out and setting: the result for `Nc1ccccc1O.O.O=C(O)[C@H]1[O][Sb][O][C@H]1C(=O)O` reads 16.1% [at 11.4 µM] (inactive); that for `O=C(O)[C@H]1CCN1`, -2.64% (inactive).
`[N-]=[N+]=NCC(=O)c1c[nH]c(=O)[nH]c1=O`: the activity, negative = inhibition was 30.9% [at 11.4 µM] (inactive).
`O=C(Nc1ccc(C(F)(F)F)cc1)c1cccn(Cc2ccc3c(c2)OC(F)(F)O3)c1=O`: the AC50 is 3.16 µM (active).
On to `CCCN1CCC[C@@H]2Cc3nc(N)ncc3C[C@H]21`, for which the “activity, negative = inhibition” value was 10.2% (inactive).
In the case of `CC(C)CN1CC2(CCN(C(=O)Oc3ccccc3)CC2)C1`, the “activity, negative = inhibition” value was 3.45% (inactive).
As for `NS(=O)(=O)c1ccc(-c2ccc([As](=O)(O)O)cc2)cc1`, the activity, negative = inhibition was 24.2% [at 11.4 µM] (inactive).
With `CC(=O)O/C(=C1/C[C@H]2[C@@H]3CC=C4C[C@@H](OC(C)=O)CC[C@]4(C)[C@@H]3CC[C@]2(C)C1=O)C(F)(F)F`, the “activity, negative = inhibition” value is 10.6% [at 11.4 µM] (inactive).
Same read-out and setting: the result for `c1ccc(CN2CC[C@@]3(CCCNC3)C2)cc1` reads -44.4% (inactive).
As for `CC(=NCCN1CCOCC1)c1c(O)n(Cc2ccccc2)c(=O)[nH]c1=O`, the “activity, negative = inhibition” value was 8.57% (inactive).
In the case of `Cn1cc(C(=O)C(=O)N[C@H]2CN3CCC2CC3)c2ccccc21`, the AC50 entry is “inactive”.
For the compound `C[C@@H]1CC[C@@H]2N(C1)C[C@H]1[C@@](O)([C@H](O)C[C@]3(O)[C@H]4CC[C@H]5[C@]6(O)O[C@]4(C[C@]13O)[C@@]5(C)CC[C@@H]6O)[C@@]2(C)O`, the “activity, negative = inhibition” value was 1.59% [at 11.4 µM] (inactive).
For the compound `CS(=O)(=O)O[C@H]1CN2CCC1CC2`, the “activity, negative = inhibition” value is 20.2% [at 11.4 µM] (inactive).
`C[C@@H](O)CN(CCN(C[C@@H](C)O)C[C@@H](C)O)C[C@@H](C)O.O=[N+]([O-])O.[Cu]`: the AC50 is 0.398 µM (active).
Regarding `COc1ccc2c(c1)[C@]13CCCC[C@@H]1[C@H](C2)NCC3`, the AC50 result is “inactive”.
Take `C[C@@]12C(=O)OC(=O)[C@@]1(C)[C@H]1CC[C@@H]2O1`: the “activity, negative = inhibition” value is 8.99% (inactive).
Take `N#C/C(=C\c1ccc(O)c(O)c1)C(=O)NCCCNC(=O)/C(C#N)=C/c1ccc(O)c(O)c1`: the “activity, negative = inhibition” value was -18.8% (inactive).
Turning to `COc1ccc2c(c1OC)CN1CCc3cc4c(cc3[C@H]1C2)OCO4`, the AC50 is 1.26 µM (active).
As for `NCCc1ccc(S(=O)(=O)O)cc1[N+](=O)[O-]`, the activity, negative = inhibition was -6.86% [at 11.4 µM] (inactive).
As for `NC(=O)CN1C[C@@H](O)CC1=O`, the AC50 entry was “inactive”.
As to `Cc1ccc(S(=O)(=O)NCC2CCC(C(=O)N3CCC4(CC3)OCCO4)CC2)cc1` (configuration not stated), the AC50 was 14.1 µM (active).
For `Cc1ccc(C2CC(=O)C(C=NCCN3CCN(C(=O)Cc4ccccc4)CC3)=C(O)C2)cc1` (configuration not stated), the AC50 is 3.16 µM (active).
In the case of `CN1CC[C@@]2(CCCN(C(=O)Oc3ccccc3)C2)C1`, the AC50 result was “inactive”.
For the compound `C/C=C1\C[N@@+]2(C)CC[C@@]34C(=C(C=O)[C@H]1C[C@H]32)Nc1ccccc14`, the activity, negative = inhibition was 4.17% [at 25.6 µM] (inactive).
For `NCCCC[C@H](N[C@@H](CCc1ccccc1)C(=O)O)C(=O)N1CCC[C@H]1C(=O)O`, the activity, negative = inhibition is 33.4% [at 25.6 µM] (inactive).
As for `O=C(Nc1ccc(Cl)cc1C(=O)c1ccccc1Cl)c1ccco1`, the AC50 was 2.82 µM (active).
Consider `C[C@](N)(CCP(=O)(O)O)C(=O)O`, for which the “activity, negative = inhibition” value was -26.4% (inactive).
Consider `CCOc1ccc(C2C(C#N)=C(N)Oc3c2c(=O)oc2ccccc32)cc1` (configuration not stated), for which the concentration at half-maximal activity (AC50) was 5.62 µM (active).
For the compound `C[C@H]1CN(C2CCC(C#N)(c3ccc(F)cc3)CC2)CC[C@@]1(C(=O)O)c1ccccc1` (some centres not stated), the “activity, negative = inhibition” value is -32.5% [at 25.6 µM] (inactive).
Regarding `NC[C@@H](O)CSP(=O)(O)O`, the “activity, negative = inhibition” value is 8.63% [at 11.4 µM] (inactive).
With `CC[N+](CC)(CCNC(=O)C(=O)NCC[N+](CC)(CC)Cc1ccccc1Cl)Cc1ccccc1Cl`, the “activity, negative = inhibition” value was 15.6% (inactive).
As to `COc1cc2c(cc1O)C[C@@H]1c3c(cc(O)c(OC)c3-2)CCN1C`, the activity, negative = inhibition is 12.7% [at 11.4 µM] (inactive).
Same read-out and setting: the result for `c1cc(CN2CC3(CCNCC3)C2)ccn1` reads -40.1% (inactive).
Take `NC(N)=Nc1ccc2[nH]c3c(c2c1)C[C@]1(O)[C@@H]2Cc4ccc(O)c5c4[C@]1(CCN2CC1CC1)[C@@H]3O5`: the “activity, negative = inhibition” value is -20.9% (inactive).
Turning to `CC[C@@]1(O)C(=O)OCc2c1cc1n(c2=O)Cc2cc3ccccc3nc2-1`, the AC50 result was “inactive and 20 µM (active)”.
For `O=C(O)Cc1ccc([N+](=O)[O-])cc1[N+](=O)[O-]`, the activity, negative = inhibition is -28.8% [at 11.4 µM] (inactive).
Consider `CC(=O)O[C@@H]1CN2CCC1CC2`, for which the “activity, negative = inhibition” value was -13.1% (inactive).
Consider `O=c1cccc2n1CC1CNC[C@H]2C1`, for which the AC50 result was “inactive”.
In the case of `C[C@@]12CC[C@@H]3[C@H](CCC4=CC(=O)CC[C@]43C)[C@@H]1CC[C@@H]2C(=O)Cn1cnc2c(=S)nc[nH]c21`, the activity, negative = inhibition is -3.21% [at 11.4 µM] (inactive).
Turning to `Cc1c2cc[n+](CCN3CCCCC3)cc2c(C)c2c1[nH]c1ccc(O)cc12`, the activity, negative = inhibition is 17.2% [at 11.4 µM] (inactive).
Take `COCCn1c(SCc2nc3sc(C(=O)OC)c(C)c3c(=O)[nH]2)nc2ccccc21`: the AC50 was 0.708 µM (active).
Regarding `Nc1nc(N)c(N=Nc2ccc([As](=O)(O)O)c(O)c2)c(N)n1`, the activity, negative = inhibition was 31% [at 11.4 µM] (inactive).
In the case of `CCC1(CCSC(=N)N)C(=O)NC(=O)NC1=O`, the “activity, negative = inhibition” value is 20.6% [at 11.4 µM] (inactive).
With `CN1CCc2cc(O)cc3c2[C@H]1Cc1ccc(O)c(O)c1-3`, the “activity, negative = inhibition” value is -16.9% (inactive).
With `C1CCc2nnnn2CC1`, the “activity, negative = inhibition” value was 0.268% (inactive).
As to `CN(C)[C@@H]1C(=O)C(C(N)=O)=C(O)[C@]2(O)C(=O)C3=C(O)c4c(O)cccc4[C@](C)(O)[C@H]3C[C@@H]12`, the activity, negative = inhibition is -41.8% [at 11.4 µM] (inactive).
